ABCB6 inh 2: blocks the human ABCB6 transporter. Q9NP58. K562-ABCB6 porphyrin accumulation, flow cytometry, 1 h; active compounds read low. fluorescence ratio to DMSO, % at 10 µM. actives 0.19% (n = 360,000). AID 602162;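 active = fluorescence ratio to DMSO below 75%, the collection mean minus 3 SD; inconclusive = too few cells collected in the well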;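 also: signal is porphyrin accumulated inside mitochondria; 100% equals median channel fluorescence of DMSO control wells; lower ratio means ABCB6 inhibition with less porphyrin fluorescence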
Target sequence (Q9NP58 whole entry, looked up): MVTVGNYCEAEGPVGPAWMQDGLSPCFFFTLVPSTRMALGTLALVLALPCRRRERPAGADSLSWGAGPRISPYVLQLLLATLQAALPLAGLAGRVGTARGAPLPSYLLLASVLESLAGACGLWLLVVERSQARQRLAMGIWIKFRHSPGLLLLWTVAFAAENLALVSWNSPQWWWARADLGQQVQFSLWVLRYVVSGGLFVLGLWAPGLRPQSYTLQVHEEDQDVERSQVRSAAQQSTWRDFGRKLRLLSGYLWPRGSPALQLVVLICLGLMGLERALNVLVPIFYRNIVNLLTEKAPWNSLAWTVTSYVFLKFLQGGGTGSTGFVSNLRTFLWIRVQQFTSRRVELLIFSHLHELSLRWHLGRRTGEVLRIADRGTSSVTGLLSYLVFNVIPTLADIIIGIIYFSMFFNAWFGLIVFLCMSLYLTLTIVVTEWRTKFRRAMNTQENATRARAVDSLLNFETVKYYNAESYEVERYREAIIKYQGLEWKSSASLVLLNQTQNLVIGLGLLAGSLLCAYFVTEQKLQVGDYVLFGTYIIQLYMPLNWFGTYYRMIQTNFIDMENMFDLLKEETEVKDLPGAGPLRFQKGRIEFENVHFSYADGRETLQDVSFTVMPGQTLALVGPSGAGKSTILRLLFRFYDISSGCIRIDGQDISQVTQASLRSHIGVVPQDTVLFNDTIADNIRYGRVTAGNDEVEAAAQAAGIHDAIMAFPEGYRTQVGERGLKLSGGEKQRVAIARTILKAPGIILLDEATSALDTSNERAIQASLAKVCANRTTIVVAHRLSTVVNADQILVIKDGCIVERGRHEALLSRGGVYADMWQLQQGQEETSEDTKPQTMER
RAD54 branch: blocks human RAD54 Holliday junction branch migration; inhibition, % at 10.4 µM; Q92698; FAM/BHQ fluorescence; actives 0.14% (n = 360,000);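 active = mean normalized replicate activity at least 40 and at least half of replicates scoring 40 or more; inconclusive = only one of the two criteria met; inactive = mean below 40 and under half of replicates reaching 40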;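 also: 0% = median of neutral control wells and 100% = median of positive control wells; inhibitors cause a drop in the FAM fluorescence signal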
N-glyco inh: N-linked glycosylation inhibition; D54 ERlucT glycosylation luciferase reporter, 24 h; percent of 100 nM tunicamycin response; reporter increase, % at 12.5 µM; actives 0.23% (n = 360,000);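 active = mean luciferase reporter signal, scaled so untreated is 0 and the glycosylation-blocking control 100, at or above a set limit in every replicate; inconclusive = mean reaches the limit but not every replicate does; inactive = mean below the limit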;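 also: luciferase carries N-glycosylation sites so blocking glycosylation raises the light; 0% = median of neutral control wells and 100% = median of 100 nM tunicamycin wells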
Myeloid diff 2: promotes myeloid progenitor differentiation | ER-HoxA9 myeloid progenitors, lysozyme-GFP differentiation, flow cytometry | actives 1% (n = 360,000) | AID 624256 | calls only at 10 µM;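 active = normalized GFP-positive differentiation at or above the plate's own cutoff, the solvent-only control mean plus 3 SD; inconclusive = no clear call, values can overlap the other calls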;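 also: cells exposed to compound for four days before flow analysis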
Vif inh: inhibitors of HIV Vif; actives 0.35% (n = 340,000); HEK293T cells, Vif self-association by quenched fluorescence, imaging, 24 h; inhibition, % at 7.49 µM; AID 602346; in the data active = inhibition above about 50%, passing the limit was not always enough; inconclusive = no clear call, values can overlap the other calls; inactive = below about 31%
Active calls of the source: *. In the library only some 1.6% were active in any assay of this set; here they are far more common.

What do the screens show for `C[C@H](CO)N1C[C@H](C)[C@H](CN(C)C)Oc2cc(C3=CCCC3)ccc2S1(=O)=O`?
RAD54 branch: 9

What do the screens show for `O=S(=O)([N-]c1nc2ccccc2nc1-n1cc[n+](Cc2ccccc2)c1)c1ccc(Cl)cc1`?
ABCB6 inh 2: 106; RAD54 branch: -7; N-glyco inh: 47*; Myeloid diff 2: inactive; Vif inh: 3

Results for CC1CCC/C(=N\NC(=S)Nc2ccccc2)C1 (stereo unspecified) ?
ABCB6 inh 2: 102; RAD54 branch: -2; N-glyco inh: 1; Myeloid diff 2: inactive; Vif inh: 11

What do the screens show for `COCC(=O)N(C)C[C@H]1Oc2cc(C3=CCCC3)ccc2S(=O)(=O)N([C@H](C)CO)C[C@@H]1C`?
RAD54 branch: 2

What do the screens show for `CCCCOC(=O)c1[nH]c2c(c1C)C(=O)CC(c1cc(OC)c(OC)c(OC)c1)C2` (stereo unspecified)?
ABCB6 inh 2: 98; RAD54 branch: -8; N-glyco inh: 0; Myeloid diff 2: active; Vif inh: -4

What do the screens show for `CCN1C(c2ccccc2)=C(c2ccccc2)S/C1=C\C=C1/SC(=S)N(C)C1=O`?
ABCB6 inh 2: 332; N-glyco inh: -9; Vif inh: -6

Results for O=C1Cc2c([nH]c3ccc([N+](=O)[O-])cc23)-c2ccccc2N1 ?
ABCB6 inh 2: 98; N-glyco inh: 88*; Myeloid diff 2: inconclusive; Vif inh: -14

What do the screens show for `CCCCN1/C(=C/c2ccc3ccccc3[n+]2CC)Sc2ccccc21`?
ABCB6 inh 2: inactive; N-glyco inh: 14; Myeloid diff 2: active; Vif inh: 0

How did CN(C)CCN1C(=O)c2cccc3cc([N+](=O)[O-])cc(c23)C1=O do in these assays?
ABCB6 inh 2: 107; N-glyco inh: 43*; Vif inh: -10

Results for Cc1cc(NCCCN2CCOCC2)n2nc(C)c(-c3ccccc3)c2n1 ?
ABCB6 inh 2: 92; RAD54 branch: 2; N-glyco inh: 0; Myeloid diff 2: active; Vif inh: -11

How did CCc1cccc(NC(=O)CCS(=O)(=O)c2cc3c(cc2C)NC(=O)CO3)c1 do in these assays?
ABCB6 inh 2: 100; RAD54 branch: 9; N-glyco inh: 1; Myeloid diff 2: inactive; Vif inh: 134*

How did Cc1sc2nc(COC(=O)c3cccc(S(=O)(=O)N(C)c4ccccc4)c3)[nH]c(=O)c2c1C do in these assays?
ABCB6 inh 2: 125; RAD54 branch: -20; N-glyco inh: -1; Myeloid diff 2: active; Vif inh: -7

What do the screens show for `CO[C@H](CN(C)Cc1cc(F)ccc1F)[C@@H](C)CN(C(=O)Nc1ccc(F)cc1)[C@@H](C)CO`?
RAD54 branch: -4

What do the screens show for `CCCC(=O)N1CCN(Cc2ccc3c(c2)OCO3)CC1`?
ABCB6 inh 2: 89; RAD54 branch: 2; N-glyco inh: 3; Myeloid diff 2: inactive; Vif inh: -5

How did Cc1ccc(NC(=O)c2cc(S(=O)(=O)N(C)C)ccc2N2CCCC2)cc1S(=O)(=O)N(C)C do in these assays?
ABCB6 inh 2: 96; N-glyco inh: 60*; Myeloid diff 2: inactive; Vif inh: 0

Results for Cc1ccccc1Oc1cc(-n2ncc(Cl)c(Cl)c2=O)ncn1 ?
ABCB6 inh 2: 60*; RAD54 branch: 15; N-glyco inh: -22; Myeloid diff 2: inconclusive; Vif inh: 18

Results for Cc1ccccc1CN1C(=O)c2ccccc2Sc2ccc(C(=O)NCCN3CCOCC3)cc21 ?
ABCB6 inh 2: 106; RAD54 branch: 12; N-glyco inh: -2; Myeloid diff 2: inconclusive; Vif inh: 8

What do the screens show for `Cc1ccc(C(=O)CSc2nc(-c3ccccc3)ccc2C#N)cc1`?
ABCB6 inh 2: 122; RAD54 branch: -6; N-glyco inh: -5; Myeloid diff 2: active; Vif inh: 21

What do the screens show for `COC(=O)c1cn(C(=O)/C=C/c2ccc(OC)c(OC)c2)c2ccccc12`?
ABCB6 inh 2: 101; N-glyco inh: 36*; Myeloid diff 2: inactive; Vif inh: 5

How did CCCCC(=O)N1CCCC(C(=O)OCC)C1 (stereo unspecified) do in these assays?
ABCB6 inh 2: 100; RAD54 branch: 2; N-glyco inh: 1; Myeloid diff 2: active; Vif inh: 2

What do the screens show for `COc1ccc(-c2sc3cc(OC)ccc3c2-c2ccc(OCCN3CCCCC3)cc2)cc1`?
ABCB6 inh 2: 102; Myeloid diff 2: active

Results for O=C(C[C@H]1CC[C@@H](NC(=O)Nc2ccc(C(F)(F)F)cc2)[C@@H](CO)O1)NCCN1CCCC1 ?
RAD54 branch: -3

Results for CO[C@H]1CN(C)C(=O)c2cc(NC(=O)C3CC3)ccc2OC[C@@H](C)N(C(=O)c2ccccc2)C[C@H]1C ?
RAD54 branch: 5

How did COc1ccc(S(=O)(=O)N[C@@H]2C=C[C@H](CC(=O)N3CCN(c4ccccc4)CC3)O[C@H]2CO)cc1 do in these assays?
RAD54 branch: -3

How did CO[C@H]1CN(C)C(=O)c2ccc(NC(=O)c3nc4ccccc4s3)cc2OC[C@@H](C)N(Cc2cncnc2)C[C@@H]1C do in these assays?
RAD54 branch: 3

What do the screens show for `N/C(=N\OC(=O)Nc1ccccc1)c1ncc(C(F)(F)F)cc1Cl`?
ABCB6 inh 2: 102; RAD54 branch: -4; N-glyco inh: 1; Myeloid diff 2: inactive; Vif inh: 15

What do the screens show for `CCOC(=O)c1c(NC(=O)Cc2ccccc2)sc2c1CCN(C)C2`?
ABCB6 inh 2: 99; RAD54 branch: -5; N-glyco inh: -5; Myeloid diff 2: inactive; Vif inh: 9

What do the screens show for `O=C1c2ccccc2C(=O)N1OCCCN1C(=O)c2ccccc2S1(=O)=O`?
ABCB6 inh 2: 31*; N-glyco inh: -2; Myeloid diff 2: inconclusive; Vif inh: -5

What do the screens show for `COc1cccc(-c2cc(=O)c3cc(NC(=O)c4ccccc4)ccc3[nH]2)c1`?
ABCB6 inh 2: 98; RAD54 branch: 9; N-glyco inh: 18; Myeloid diff 2: inactive; Vif inh: 194*

How did CCN1C(=O)c2cccc3c(S(=O)(=O)Nc4nc(C)cs4)ccc1c23 do in these assays?
ABCB6 inh 2: 100; RAD54 branch: -1; N-glyco inh: 7; Myeloid diff 2: inactive; Vif inh: 60*

How did CCC(=O)Nc1ccc2c(c1)C(=O)N(C)[C@H]1CC[C@H](CC(=O)O)O[C@@H]1CO2 do in these assays?
RAD54 branch: 3

What do the screens show for `N#C[C@H]1[C@@H](c2ccc(C3=CCCCC3)cc2)[C@H](CO)N1C(=O)NC1CCCCC1`?
RAD54 branch: -3

How did COC(=O)[C@@H]1[C@@H](CO)[C@@H]2Cn3c(ccc(C4=CCCC4)c3=O)[C@@H]2N1C(=O)C1CCC1 do in these assays?
RAD54 branch: 1

Results for C[C@@H]1CN([C@H](C)CO)C(=O)c2cc(-c3ccncc3)cnc2O[C@@H]1CN(C)C(=O)NC1CCCC1 ?
RAD54 branch: 1
